RN4220 kill – S. aureus RN4220 growth inhibition; OD600, 16 h; inhibition, % (no concentration beside the values); 0.33% of 330,000 active; in the data active = inhibition above about 85%;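 also: plate controls were untreated cells for no effect and reference antibiotic for full effect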
Y pestis TopoI – inhibitors of Yersinia pestis topoisomerase I | Y. pestis Topo-I cleavage product accumulation, plate reader | activity, % at 10 µM | 0.064% of 360,000 active | AID 504884; in the data active = activity above about 50%, passing the limit was not always enough; inconclusive = no clear call, values can overlap the other calls
ugtP null kill – growth inhibition of S. aureus ugtP deletion strain. S. aureus RN4220 ugtP deletion, OD600 growth, 16 h. 0.54% of 330,000 active. growth inhibition, % (no concentration beside the values); in the data active = growth inhibition above about 68%;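 also: plate controls were untreated wells for no effect and antibiotic for full effect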
BJeLR lethal – BJeLR cell viability loss; BJeLR (HRASV12) viability, CellTiter-Glo ATP luminescence, 48 h; inhibition, % (concentration not given with the values); 0.17% of 300,000 active; AID 1554; in the data active = inhibition above about 50%; inconclusive = no clear call, values can overlap the other calls
PfHsp40 rescue – rescue of PfHsp40-mediated yeast toxicity | growth rescue, % at 12.5 µM | S. cerevisiae expressing PfHsp40, growth rescue, ATP luminescence | AID 504582 | 0.68% of 340,000 active; in the data active = growth rescue above about 28%, passing the limit was not always enough; inconclusive = no clear call, values can overlap the other calls;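 also: yeast W303a lacking pdr1 and pdr3 grown in galactose medium; growth measured after three days at 30 °C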
PrP 5UTR inh – suppresses PrP 5' UTR mRNA reporter expression. cell-based PrP 5' UTR mRNA reporter, plate reader. inhibition, % (no concentration beside the values). 0.35% of 340,000 active; in the data active = inhibition above about 52%; also: 0 = median of the neutral control wells
Numbers without * were called inactive; ? = inconclusive; / = not tested or not shown. The list is not random: actives were taken first. Their share in the collection is about 1.4%.

SMILES | RN4220 kill | Y pestis TopoI | ugtP null kill | BJeLR lethal | PfHsp40 rescue | PrP 5UTR inh
O=C(/C=C/c1cccc(C(F)(F)F)c1)Nc1cccc(C(F)(F)F)c1 | 100* | 1 | 100* | 3 | 83* | -8
Nc1cc(=O)[nH]c(SCC(=O)N2N=C(c3ccc4ccccc4c3)CC2c2ccccc2)n1 (stereo not drawn) | -1 | 53* | -22 | 10 | 1 | -16
Cc1ccc([C@@H]2CC=C(C(=O)O)[C@H](c3ccc(Br)cc3)N2S(=O)(=O)c2ccccc2C)cc1 | 23 | 28 | 24 | / | 318* | -12
CCN1CC2C3C(=O)N(C)C(=O)C3[C@](Cc3ccccc3)(C1=O)N2C(=O)c1ccc(Cl)c(Cl)c1 (stereo partly drawn) | 6 | / | -8 | / | / | /
CCOC(=O)c1ccc(N2CCCCC2)c(NS(=O)(=O)c2cccc(C(F)(F)F)c2)c1 | 1 | 20 | 88* | -9 | 0 | -30
C=CCN(CC=C)S(=O)(=O)c1ccc(NC(=S)NC(=O)c2ccco2)cc1 | 0 | 22 | 10 | 3 | 55* | -17
CCOc1ccccc1NC(=S)NC(=O)c1ccco1 | 9 | 16 | 9 | -10 | 75* | -28
COc1ccc(-c2ccc(C3C4C=CCC[C@@]4(C)C(=O)N3Cc3ccccc3)c(F)c2)cc1OC (stereo partly drawn) | -3 | / | 11 | / | / | /
COc1cccc(N2C(CC(=O)O)c3ccccc3S2(=O)=O)c1 (stereo not drawn) | 2 | / | -2 | / | / | /
C#CCOCCOCCOCCNc1nc(N2CCN(C(=O)C(C(C)O)n3cc(C(N)CCCCN)nn3)CC2)nc(N2CCN(C(=O)C(C(C)O)n3cc(C(N)CCCCN)nn3)CC2)n1 (stereo not drawn) | 6 | / | 4 | / | / | /
C/C(=N\NC(=O)c1ccc(O)cc1)c1cccc(NC(=O)c2ccc(Cl)cc2)c1 | / | 6 | / | 3 | 44* | -27
O=C1C(=O)c2c(C(=O)c3ccccc3)coc2-c2ccccc21 | 94* | -4 | 86* | -10 | 8 | -72
Cc1ccc(NC(=O)CC2SC(=NN=Cc3ccco3)NC2=O)cc1Cl (stereo not drawn) | 10 | / | -10 | / | / | /
Cc1cccc(NC(=O)c2nc[nH]c2C(=O)NC(Cc2ccccc2)C(=O)OCc2ccccc2)c1 (stereo not drawn) | -7 | / | 5 | / | / | /
COC(=O)c1c(C)nc2ccccc2c1-c1ccccc1 | -1 | 1 | -3 | -9 | 0 | -11
O=C1/C(=C\c2cc(Br)cc(Br)c2O)SC(=S)N1Cc1ccccc1 | 100* | -4 | 100* | 3 | 0 | -5
COC(=O)C1=C(c2ccc(S(C)(=O)=O)cc2)CC2CCC1N2C(=O)NCc1cccc2ccccc12 (stereo not drawn) | 4 | / | -10 | / | / | /
N=c1c2c(-c3ccccc3)c(-c3ccccc3)n(Cc3ccco3)c2ncn1CCCN1CCOCC1 | -3 | 15 | 6 | -3 | 0 | 2
Cc1c(NC(=S)NN=C/C=C/c2ccc([N+](=O)[O-])cc2)c(=O)n(-c2ccccc2)n1C | 1 | / | 88* | / | / | /
CC(C)CCOc1cccc(OCC(=O)Nc2ccncc2)c1 | 3 | 16 | 0 | 3 | 105* | -11
Cc1cc(C(=O)OCC(=O)NC2CCCC(C)C2C)c(C)o1 (stereo not drawn) | -1 | 6 | 4 | / | 62* | -5
CCCCCCCCCCCCN1C(CC(=O)O)c2cc(C(F)(F)F)ccc2S1(=O)=O (stereo not drawn) | 2 | / | 39 | / | / | /
CC(NC(=O)c1[nH]cnc1C(=O)Nc1ccccc1)c1ccccc1 (stereo not drawn) | -4 | / | 1 | / | / | /
Nc1nnnn1CC(=O)NN=Cc1cc([N+](=O)[O-])ccc1O | 93* | / | 81 | / | / | /
COc1ccc(-c2sc3cc4c(cc3c2C#CCO)OCO4)cc1 | 5 | -2 | -12 | / | -1 | -3
SMILES | RN4220 kill | Y pestis TopoI | ugtP null kill | BJeLR lethal | PfHsp40 rescue | PrP 5UTR inh
Cc1ccc(-n2nnnc2SCC(=O)N2CCc3ccccc3C2)c(C)c1 | -2 | 17 | 12 | 6 | 71* | /
CC(=O)Nc1cc2ccccc2oc1=O | 0 | -6 | 7 | 11 | -1 | -9
CC1CN(C(C)CO)C(=O)Cc2cc(NC(=O)CCC(F)(F)F)ccc2OC1CN(C)C(=O)NC1CCCCC1 (stereo not drawn) | 6 | / | 11 | / | / | /
CC(=O)N1c2ccccc2C(C)C1C (stereo not drawn) | 4 | / | 5 | / | / | /
CCN1C(=O)C2C(c3ccc(C)cc3)N3C(=O)N(c4cccc(Cl)c4)C(=O)[C@@]3(Cc3ccccc3)C2C1=O (stereo partly drawn) | 16 | / | 6 | / | / | /
COc1ccccc1CNC(=O)CSc1ccc(-c2ccccn2)nn1 | 3 | -3 | 7 | 8 | 314* | -16
COc1cc([N+](=O)[O-])cc(/C=N/NC(=O)c2cc(C)nc3ccccc23)c1O | / | -4 | / | 1 | 32* | -4
CCOC(=O)C1C2COc3ccccc3C2N2C(=O)c3cc(F)ccc3NC(=O)[C@@]12C (stereo partly drawn) | 1 | / | -10 | / | / | /
CCOC(=O)C(C#N)=Cc1ccc(N2CCN(CC=Cc3ccccc3)CC2)cc1 | 6 | / | 12 | / | / | /
CCCOc1cccc(-c2nn(-c3ccccc3)cc2/C=C(\C#N)C(=O)NCCCn2ccnc2)c1 | 8 | 21 | 20 | -13 | 45* | -27
NC(=NOC(=O)c1cccc(Cl)c1)c1cccnc1 | 3 | / | 3 | / | / | /
CCCCCCCc1ccc(-c2ccc(O)cc2)nc1 | 11 | 37 | 45 | -1 | 253* | -51
CC1CCN(C(=O)C=Cc2ccc(C(C)(C)C)cc2)CC1 | 4 | / | -7 | / | / | /
O=c1oc2ccccc2c(O)c1Cc1cc(Cl)c2cccnc2c1O | 94* | 3 | 98* | -3 | ? | -19
CSCCC(C(=O)NCCCCCCCCCCC(=O)N1CCNCC1)n1cc(CCO)nn1 (stereo not drawn) | 5 | / | -2 | / | / | /
N=c1c2c(-c3ccccc3)c(-c3ccccc3)n(Cc3ccccc3)c2ncn1CCO | -3 | 14 | 91* | -11 | 1 | -14
Cn1c(SCC(=O)N2c3ccccc3Sc3ccc(Cl)cc32)nnc1-c1ccco1 | 4 | 10 | 5 | / | 36* | 2
Cc1nnc(SCC2=C(C(=O)O)N3C(=O)C(NC(=O)c4cccc(F)c4F)C3SC2)s1 (stereo not drawn) | 100* | 3 | 101* | -1 | 0 | -9
O=C(NCCCn1ccnc1)c1ccc(N2CCCCCC2)c([N+](=O)[O-])c1 | 3 | 2 | -2 | 71* | 1 | -9
CC(C)(C)OC(=O)NCCCCCc1nnc(SCc2cccc(F)c2)o1 | 5 | 23 | 5 | 1 | 3 | -28
Cc1cc(CN2CCN(CCC#N)CC2)c(O)c(C2(C)CCCCC2)c1 | 16 | 3 | 84* | 2 | 0 | -2
CC1CCCC(=CNc2ccc(C(=O)O)cc2)C1=O (stereo not drawn) | 5 | / | 10 | / | / | /
O=C(Nc1nc(-c2ccc(Cl)s2)cs1)c1ccccc1 | 6 | -6 | 94* | 4 | 1 | -37
Cc1ccc(O)c(Nc2nc(-c3ccccc3)nc3ccccc23)c1 | -14 | -6 | -1 | -9 | 0 | -9
